An excerpt weighted towards active compounds, which were near 6.2% of everything screened.
Lassa entry inh: qHTS for Inhibitors of binding or entry into cells for Lassa Virus. 300,000 compounds, 1.2% hits. Lassa virus pseudotype entry inhibition, cell reporter. Potency, µM (doses to about 37.9 µM), for the others: at the top dose activity change, negative = inhibition, usual class: inhibitors; calls by dose curve; tested in HEK293 cells; also: potency is read from the fitted curve at half-maximal effect; nearly all actives have a fitted effect of over 50% in size
HCMV antiviral: qHTS Assay for inhibitors of the human cytomegalovirus (HCMV); HFF cells, HCMV-luciferase reporter, 72 h; stronger effect = lower value; activity change, negative = inhibition, % at 57.5 µM; 410,000 compounds, 4.5% hits; AID 1259415, 2018; in the data active = activity change below about -60%; inconclusive = no clear call, values can overlap the other calls; inactive = above about -39%
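Two-dose cell screen: HFF monolayers treated with compounds and infected with luciferase-expressing HCMV at 1 PFU/cell, 72 h at 37C, then lysed for luciferase measurement.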
Marburg entry inh: qHTS for inhibitors of binding or entry into cells for Marburg Virus. Marburg virus pseudotyped entry inhibition, cell reporter. Potency, µM (titrated, usually from 37.8 µM), for the others: at the top dose activity change, negative = inhibition, most hits filed as inhibitors. 300,000 compounds, 1.8% hits. AID 540276, 2011; calls by dose curve; tested in HEK293 cells; also: potency is read from the fitted curve at half-maximal effect
FMDV inh: High Throughput Screening for Foot and Mouth Disease Virus Antivirals. Potency, µM (series often up to 57.9 µM), for the others: at the highest dose activity change, negative = inhibition, most hits filed as inhibitors. FMDV antiviral cell-based qHTS. 410,000 compounds, 1.2% hits; calls by dose curve; tested in HEK293T cells; also: read-out not given here; potency is read from the fitted curve at half-maximal effect; nearly all actives have a fitted effect of over 45% in size
Numbers without * were called inactive; ? = inconclusive; . = no result shown; [ ] = another dose, or the depositor's remark. % is scaled to controls: 0 for no effect and ±100 for the full control effect.

SMILES	Lassa entry inh	HCMV antiviral	Marburg entry inh	FMDV inh
Cc1ccc(-n2nc3c(N4CCC(C(=O)NCc5ccccc5Cl)CC4)nnc(C)c3c2C)cc1	-15%[46.1 µM]	-28	.	?
Cc1cc(C(F)(F)F)cc(NNC(=O)NC(=O)c2c(F)cccc2Cl)n1	?	?	7.1µM*	-11%
O=C1CCc2cc(S(=O)(=O)N3CCC(C(=O)NCCC4=CCCCC4)CC3)ccc2N1	.	-99*	.	-13%
O=S(=O)(c1ccc(NC(=S)N/N=C/c2c3ccccc3cc3ccccc23)cc1)N1CCOCC1	.	-95*	.	16%
COc1ccc(C(C)C)cc1S(=O)(=O)n1ccnc1C	1%	-103*	2%	69%
CC(C)(CNC(=O)c1cnn(-c2nccc(-c3ccccc3F)n2)c1C1CC1)N1CCOCC1	.	.	.	-2%
Cn1c(=O)[nH]c2nnc(-c3ccc(Cl)c(Cl)c3)nc2c1=O	10µM*	25	?	-30%
COCc1c(C(=O)Nc2ccc3nc(N4CCOCC4)sc3c2)oc2ccccc12	?	-12	?	25µM*
O=c1c(-c2ccccc2)nc2cnc(N3CCOCC3)nc2n1C1CC1	.	.	.	-10%
COc1ccccc1Nc1c2c(nc3ccc(NC(=O)c4ccccc4F)cc13)CCCC2	?	-100*	3.2µM*	?
Cc1ccc(Cl)cc1N1CCN(C(=O)c2cc3c(=O)n(C)c4ccccc4c3n2C)CC1	.	-79*	.	8.9µM*
O=C(Nc1cc(S(=O)(=O)N2CCCCC2)ccc1Cl)c1ccccc1NS(=O)(=O)c1ccc(F)cc1	3.5µM*	.	?	-3%
O=C(NCc1ccco1)c1ccc(Cn2c(=O)c3sccc3n(Cc3cccc(F)c3)c2=O)cc1	.	-61*	-1%	-15%
COc1ccc2[nH]c3c(N4CCC(O)(c5cccc(C(F)(F)F)c5)CC4)ncnc3c2c1	?	?	?	28µM*
CCOc1ccccc1NC(=O)CC1C(=O)NCCN1C(=O)c1ccc(F)cc1 (stereo not given)	8%[46.1 µM]	9	-20%[46.1 µM]	6%
CS(=O)(=O)c1ncc(Cl)c(C(=O)N2CCN(c3cccc(Cl)c3)CC2)n1	?	-101*	?	18µM*
CN(Cc1cccc(C(F)(F)F)c1)C(=O)C1CCC(=O)N(CC2CCCCC2)C1 (stereo not given)	.	-20	.	-22%
CC1=CC(C)(C)NC(=S)N1c1cccc2ccccc12	-1%	-100*	-13%	-20%
CC1OC(OC2C=C3CCC4C(CCC5(C)C(c6ccc(=O)oc6)CCC45O)C3(C)CC2)C(O)C(OC2OC(CO)C(O)C(O)C2O)C1O (stereo not given)	?	-97*	?	?
COc1ccc(N(C)C(=O)C2CCN(S(=O)(=O)c3cccc4nonc34)CC2)c(OC)c1	?	-61*	?	-25%
CCOC(=O)CSc1ccc2nnc(CCNS(=O)(=O)c3ccc(C)cc3)n2n1	.	2	.	-7%
S=c1[nH]nc(-c2cccc3ccccc23)n1-c1cccnc1	7%	9	6%[46.1 µM]	3%
Cc1cc(N2CCN(C(=O)c3ccco3)CC2)c2ccccc2n1	.	-13	.	-9%
Clc1cccc(N2CCN(c3ncnc4c3nc3n4CCCC3)CC2)c1	4%[46.1 µM]	53	?	-6%
COc1cc(CN(C2CCCCC2C)S(=O)(=O)c2ccc(S(=O)(=O)NC3CC3)cc2)cc(OC)c1OC (stereo not given)	?	-20	10µM*	-29%
SMILES	Lassa entry inh	HCMV antiviral	Marburg entry inh	FMDV inh
CCCCn1c(=O)[nH]c(=O)c2c1nc(-c1ccc(OCCC)c(OCC)c1)n2CCOC	?	-28	-1%[46.1 µM]	-15%
Cc1oc2ccc(OCc3ccc(Cl)cc3)cc2c1C(=O)O	25%[46.1 µM]	-38	5%[46.1 µM]	3%
Cc1cccc(S(=O)(=O)Nc2cccc(-c3cn4ccsc4n3)c2)c1	?	-20	?	-22%
CCCCCCc1cc2cc(-c3nnc(-c4cc(OC)c(OC)c(OC)c4)o3)c(=O)oc2cc1O	3%	.	-2%	14%
CCc1cccc(NC(=O)C2CCCN2S(=O)(=O)c2ccc3nc(-c4ccccc4)[nH]c3c2)c1 (stereo not given)	-24%[46.1 µM]	-60*	.	-24%
COc1ccc2[nH]c(C(=O)c3ccccc3)cc2c1	.	.	.	50%
Cc1cc(C(F)(F)F)nc(SCC(=O)NC2CC3CCC2C3)n1 (stereo not given)	19%	-68*	2%	-18%
NS(=O)(=O)c1ccc(CCNC(=O)c2ccc3nc4ccc(Cl)cc4c(=O)n3c2)cc1	.	-31	.	-20%
COc1ccccc1Cn1c(=S)[nH]c2cc(C(=O)NCC3CCCO3)ccc2c1=O (stereo not given)	?	-37	?	25µM*
COc1ccc(N2CC(O)=C(c3nc(-c4ccc(Br)cc4)cs3)C2=N)cc1	.	-67*	.	5%
